Data taken from PubChem BioAssay.

The molecules below were run on XIP peptide (Xip251-270) binding (assay: small-molecule binders of XIP peptide, primary screen, biochemical, small-molecule microarray, fluorescence 635/667 nm, 0.1 µg/mL protein (AID 1182)). Settings: fluorescent protein binding, 635 nm, higher = more signal, called active from +8 up or from −8 down.

Composite z-score, inactive:
C=CCNC(=O)[C@@H]1[C@H]2C(=O)O[C@H](c3ccccc3)[C@H](c3ccccc3)N2[C@H](c2ccccc2OCCO)[C@@]12C(=O)N(C(=O)OCCOC)c1ccc(C#CC3=CCCCC3)cc12 0.0103, CC(C)(C)OC(=O)CC[C@]1(C(=O)O)N=C(c2ccc(OCCCO)cc2)O[C@H]1c1ccccc1 -0.0164, CN(C)CCCN1C(=O)[C@@]2(c3ccc([N+](=O)[O-])cc3)CC(=O)N(CC34CC5CC(CC(C5)C3)C4)[C@@H]2c2ccc(CO)cc21 -0.0347, C=C(C(=O)CC[C@H](OC(=O)c1cccnc1)c1cccc(OCCO)c1)C(C)C 0.24, O=C1OCC=C[C@H]2OC34C=CCN(Cn5nnc6ccccc65)C(=O)[C@H]3N(CCCCCCO)C(=O)[C@@H]4[C@@H]12 (some centres undefined) -0.231, COCCOC(=O)N1C(=O)[C@@]2(c3cc(C#CCNC(N)=O)ccc31)[C@H](C(=O)N1CCCCCCC1)[C@H]1C(=O)O[C@H](c3ccccc3)[C@H](c3ccccc3)N1[C@@H]2c1ccc(O)cc1 0.328, COc1ccc(CCNC(=O)[C@@]2(Sc3ccc(C)cc3)CC(=O)N(Cc3cc(C(F)(F)F)cc(C(F)(F)F)c3)[C@@H]2c2ccc(CO)cc2I)cc1 0.439, COc1cc2c(cc1O)C(C)N(Cc1cc3c(cc1Br)OCO3)CC2 (centres undefined) 1.5, CC(C)(C)OC(=O)CC[C@@]1(C(=O)O)N=C(c2ccc(OCCCO)cc2)O[C@@H]1c1ccccc1CN=[N+]=[N-] -0.168, CC(C)C(=C=CC[C@H](O)c1ccc(OCCO)cc1)C[C@H](O)c1cc(Cl)cc(Cl)c1O 0.263, CC(C)NC(=O)[C@@]1(C)c2ccccc2C(=O)N(C(C)C)[C@H]1c1ccc(CO)cc1 3.06, CCOC(=O)[C@H]1C/C=C/C[C@H](C(=O)OCC)C(=O)O[C@H]2[C@@H](OC)O[C@H](CO)[C@@H](OC(=O)CCc3ccccc3)[C@@H]2OC1=O -0.0432, COCCOC(=O)N1C(=O)[C@@]2(c3cc(C#Cc4ccc(OC)cc4)ccc31)[C@H](C(=O)NC[C@H](O)c1ccccc1)[C@H]1C(=O)O[C@H](c3ccccc3)[C@H](c3ccccc3)N1[C@@H]2c1ccc(O)cc1 1.42, COc1ccc([Si](C)(C)[C@@H]2[C@@H](CC(=O)N3CCC[C@H]3CO)O[C@]3(C(=O)N(Cc4ccc(N5C(=O)c6cccc7cccc5c67)cc4)c4ccccc43)[C@H]2C)cc1 0.353, O=C1O[C@@H](c2ccccc2)[C@@H](c2ccccc2)N2[C@@H](c3ccccc3OCCO)[C@]3(C(=O)Nc4ccccc43)[C@@H](C(=O)NC[C@H](O)c3ccccc3)[C@H]12 1.42, COC(=O)[C@@]1(Cc2ccc(OC)cc2)[C@H]2c3cc(C(=O)N(C)C)n(CCc4c[nH]c5ccc(O)cc45)c3C[C@H]2CN1C(=O)c1ccccc1 0.545, C[N+](C)(C)CCCC[C@@H]1NC(=O)[C@@H]2C[C@H](C(=O)O)[C@H](c3ccc(O)cc3)N2C1=O 2.65, COc1ccc([Si](C)(C)[C@@H]2[C@@H](CCn3cc([C@H](O)c4ccccc4)nn3)O[C@]3(C(=O)N(Cc4ccc(N5CCOC5=O)cc4)c4ccccc43)[C@H]2C)cc1 0.0449, CC(=O)n1cc(C(O)C2C=CC3C(=O)N(Cc4ccccc4)C(=O)C3N2n2cnnc2)c2ccccc21 (centres undefined) 0.097, C=CC[C@]12N=C(c3ccc(OCCCO)cc3)O[C@H]1c1ccccc1N(C)C2=O 2.91, CC1CC/C=C\[C@H]2OC34C=CCN(c5ccc6ccccc6c5)C(=O)[C@H]3N(C(CO)C(C)C)C(=O)[C@@H]4C2C(=O)O1 (some centres undefined) 0.17, C=CCOC(=O)[C@H]1[C@@H]2C(=O)O[C@@H](c3ccccc3)[C@@H](c3ccccc3)N2[C@@H](c2ccc(OCCOC(=O)[C@H]3C[C@H]4C(=O)N[C@@H](Cc5ccccc5)C(=O)N4[C@H]3c3cccc(OCCO)c3)cc2)[C@]12C(=O)Nc1ccc(I)cc12 0.893, CN(C)CCCCNC(=O)[C@H]1C[C@H]2C(=O)N[C@@H](CCCCN(C)C)C(=O)N2[C@H]1c1cccc(OCCO)c1 1.64, CCCC[C@@H]1C[C@H]1[C@@H](NC(=O)c1cccnc1)c1ccc(-c2ccccc2)cc1 -0.414
